Values joined by “and” are separate entries in the source; they are usually repeats but may differ in a detail not shown here. Equal entries are not always repeated. About 3,200 (1.1%) of roughly 300,000 compounds were called active. Many of the other results were omitted from the sample, so actives are more common in it than they were. Unmarked numbers belong to inactive results. Rule as the data show it: active = inhibition above about 75%; inconclusive = no clear call, values can overlap the other calls; inactive = below that; tested in HMLE shEcad cells.
assay: growth suppression of cancer stem-like cells – cell-based, luminescence, primary screen (AID 2717); conditions: cancer stem cell-like cells viability, at 7.5 µM, active compounds read high

| SMILES | inhibition |
| --- | --- |
| CC(=O)c1c(C)[nH]c(C(=O)COC(=O)c2cccs2)c1C | -12.4% |
| COc1ccc2c(c1)[C@H]1[C@H](CO2)[C@H](c2ccccc2)[C@]2(C)C(=O)Nc3cc(F)c(F)cc3C(=O)N12 | 21.6% |
| CC1Cc2ccccc2N1S(=O)(=O)c1cccc(C(=O)OCC(=O)N2CCOCC2)c1 (centres undefined) | -6.52% |
| CCOC(=O)C1CCCN(C(=O)CSc2nnc3nc(C)cc(C)n23)C1 (centres undefined) | 8.11% |
| Cc1cccc(NC(=O)c2ccc(COc3ccccc3[N+](=O)[O-])o2)n1 | 54.5% |
| CCOC(=O)c1c(-c2ccccc2)oc2cc(Br)c(O)cc12 | 47.8% |
| CC(=O)Nc1ccc(C(=O)/C=C/c2ccc[nH]2)cc1 | -8.94% |
| CC(C)(C)OC(=O)C[C@@H]1C/C=C\C[C@@H](CC(=O)N[C@@H](CO)Cc2ccccc2)C(=O)N2CCC[C@H]2COC1=O | -16.5% |
| CCCCn1c(CN2CCN(CCO)CC2)nc2ccccc21 | -13.9% |
| CCCCCCOc1ccc(OC(=O)c2cccnc2)cc1 | 86.1% (active) |
| Cc1csc(=O)n1CC(=O)Nc1ccc(S(C)(=O)=O)cc1 | -16.8% |
| COc1cc(C#Cc2ccc3cc(CCCO)oc(=O)c3c2)cc(OC)c1 | 11.5% |
| COC(=O)c1ccccc1Sc1c(/C=N/OCc2ccc(Cl)cc2)c(C(F)(F)F)nn1C | 17.8% |
| O=C(COc1ccc([N+](=O)[O-])cc1Cl)Nc1ccc2[nH]c(=O)[nH]c2c1 | -8.82% |
| COc1ccc(NC(=O)/C(Cl)=C(/Cl)S(=O)Cc2ccc(C)cc2)cn1 (centres undefined) | 112% (active) |
| O=C(Nc1ccn(Cc2ccccc2F)n1)c1ccc(COc2ccc(Cl)cc2Cl)o1 | 80.3% (active) |
| Cc1ccc(N2C(=O)C3C4C=CC(CC4)C3C2=O)cc1Cl (centres undefined) | 51.3% |
| CCSc1ncc(Cl)c(C(=O)Nc2cc(C)ccc2C)n1 | -7.15% |
| COCC(C)n1c(SCC(=O)NC2CCCCC2C)nc2ccccc2c1=O (centres undefined) | 4.54% |
| Cc1csc(NC(=S)Nc2cccc(Cl)c2)n1 | 78.6% (active) |
| CC(=O)NC(CC(=O)Nc1ccc(S(=O)(=O)N2CCOCC2)cc1)c1ccccc1 (centres undefined) | -4.54% |
| Cc1ccc(C)c(S(=O)(=O)N2CCN(c3ncnc4sccc34)CC2)c1 | 101% (active) |
| O=C(/C=C(O)/C=C/c1ccc(O)cc1)/C=C/c1ccc(O)cc1 | 44.3% |

| SMILES | inhibition |
| --- | --- |
| COc1cc2c(cc1O)[C@H](Cc1ccc(Oc3cc(C[C@@H]4NCCc5cc(OC)c(O)cc54)ccc3O)cc1)NCC2 | 9.97% |
| CCCCOc1ccc(C(=O)NCC(=O)OCC(=O)c2c(N)n(C)c(=O)n(C)c2=O)cc1 | 11.8% |
| O=C(CCc1nc(-c2ccccc2)no1)Nc1cccc(C(=O)NC2CC2)c1 | 1.1% |
| COc1ccc(Br)cc1C(=O)NC(=S)Nc1cc(-c2nc3ccccc3[nH]2)ccc1C | 86.6% (active) |
| Oc1ccc(N2CCN(C(=S)NCc3ccccc3)CC2)cc1 | 76.5% (active) |
| CCOCCn1c(-c2ccccc2)nc2ccccc21 | -0.165% |
| COc1ccc(Nc2nc(-c3cccnc3)nc3ccccc23)cn1 | 2.87% |
| COC(=O)c1ccc(C)c(NC(=O)Cn2c(C)csc2=O)c1 | 13.1% |
| CC(C)(c1ccccc1)c1ccc(OCCN)cc1 | 37% |
| O=C(CC1NCCNC1=O)Nc1ccc(Oc2ccccc2)cc1 (centres undefined) | 52.9% |
| O=C1CSc2ccc(C(=O)NCc3ccccn3)cc2N1 | -3.45% |
| COc1ccc(C(=O)NCc2ccccc2C)cc1S(=O)(=O)NC1CCCC1 | 0.604% |
| CCN(CC)C(=O)c1nc[nH]c1C(=O)N(C)Cc1ccccc1 | -14.8% |
| CO[C@@H]1[C@@H](OC(N)=O)[C@@H](O)C(Oc2ccc3c(O)c(NC(=O)c4ccc(O)c(CC=C(C)C)c4)c(=O)oc3c2C)OC1(C)C (some centres undefined) | -16% |
| CC1CCCCC1NCC(=O)Nc1ccccc1C(=O)Nc1ccccc1 (centres undefined) | -14.1% |
| Cc1cccc(N(C)C(=O)c2cc3c(=O)[nH]c4ccc(C)cc4c3s2)c1 | 80.5% (active) |
| O=C(CCCOc1ccccc1)NNC(=O)c1ccc(Cl)cc1 | -7.46% |
| COc1cc(OC)cc(-c2cc3ccc(F)cc3cn2)c1 | 47% |
| Cc1cccc(-n2ncc(Cl)c(Cl)c2=O)c1 | 138% (active) |
| Cc1ccc(Nc2c3c(nc4ccccc24)CCC3)cc1 | 2.02% |
| O=C(Nc1cccc(C(F)(F)F)c1)c1ccc(N2CCNCC2)c([N+](=O)[O-])c1 | -16.4% |
| CC(CNC(=O)Cn1cnc2c(OCc3ccccc3)ncnc21)c1ccccc1 (centres undefined) | -8.55% |
| C/C=C/c1ccc(OCC(=O)NNC(=O)CN(C)S(=O)(=O)c2ccc(C)cc2)c(OC)c1 | -2.93% |

| SMILES | inhibition |
| --- | --- |
| O=c1c(-c2cccc(Cl)c2)c[nH]n1-c1ccccc1 | 6.17% |
| O=C(Nc1ccccc1)/C(=C/c1ccc([N+](=O)[O-])cc1)NC(=O)c1ccccc1 | -13% |
| Oc1c(CN2CCN(c3ccc(F)cc3)CC2)cc(Cl)c2cccnc12 | 138% (active) |
| O=C(CC(O)(C(F)(F)F)C(F)(F)F)Nc1ccc(Cl)c(Cl)c1 | 98.6% (active) |
| CC(C)COc1ccc(C(=O)NNC(=O)CCC(=O)c2cccs2)cc1 | -16.7% |
| COc1cc(OC)cc(-c2sc3ccc(OC)cc3c2-c2ccc3cc[nH]c3c2)c1 | 137% (active) |
| Cc1c(Cl)cnc(NC(=O)COC(=O)C2CCCC2)c1Cl | -15.8% |
| Cc1ccccc1NC(=O)CSC(=O)c1ccccc1 | -3.3% |
| O=C(CN1CCN(c2ccc(F)cc2)CC1)Nc1ccccc1 | -1.5% |
| COC(=O)Cc1[nH]n(-c2nc3ccccc3s2)c(=O)c1C(C)=Nc1ccc(OC)cc1 | 32.2% |
| Cc1nc2ccc(NC(=O)c3cccc(S(=O)(=O)N4CCOCC4)c3)cc2s1 | -13.4% |
| O=C(Cc1ccc(Cl)c(Cl)c1)Nc1ccc(SC(F)F)cc1 | 75.2% (active) |
| CCOC(=O)N1CCN(C(c2cccnc2)c2ccc3cccnc3c2O)CC1 (centres undefined) | 30.6% |
| Cc1ccc2nc(-c3cccnc3)c(NC3CCCC3)n2c1 | -4.39% |
| CCN(c1ccccc1)S(=O)(=O)c1cccc(C(=O)NCc2ccccc2CN2CCOCC2)c1 | -15.2% |
| CCOC(=O)N/N=C/c1cn(Cc2ccccc2Cl)c2ccccc12 | 7.15% |
| COc1ccc(-c2nc3cnccn3c2NC2CCCCC2)cc1-c1cccc(Cl)c1 | 105% (active) |
| O=C(OCC(=O)N1CCCCCC1)c1ccc(Cl)nc1 | 15.6% |
| O=C(Nc1cccc(S(=O)(=O)NC2=NCCC2)c1)c1ccc(F)cc1F | 17.5% |
| CSCCC1NC(=O)N(CC(=O)Nc2cccc(S(=O)(=O)N3CCCCCC3)c2)C1=O (centres undefined) | -15.7% |
| Nn1c(SCC(=O)Nc2ccc3c(c2)CCC3)nnc1C1CC1 | -6.39% |
| COc1ccccc1NS(=O)(=O)c1ccc(C)c(C(=O)NNC(=O)c2csc(N3CCOCC3)n2)c1 | -11.7% |
| COc1cc(/C=N/O)cc(Br)c1OS(=O)(=O)c1ccc(C)cc1 | -11.5% |

| SMILES | inhibition |
| --- | --- |
| COc1cccc(/C=C2\C=C(c3ccc(C)cc3)OC2=O)c1OC(C)=O | -0.631% |
| C=C(Br)Cn1c(CCCC)nc2ccccc21 | 77.7% (active) |
| O=C(NNC(=O)c1cccc(S(=O)(=O)Nc2ccc(Cl)cc2)c1)c1ccc(=O)[nH]c1 | -9.6% |
| O=[N+]([O-])c1c(NCCO)cc(Sc2nc3ccccc3s2)c2nonc12 | 78.7% (active) |
| CCCCCCC(=O)Nc1nc(C)c(-c2csc(Nc3cc(Cl)ccc3OC)n2)s1 | 5.64% |
| CC(C)c1ccc2c(c1)c(SC(C)(C)C)c(CC(C)(C)C(=O)O)n2Cc1ccc(Cl)cc1 | 104% (active) and 102% (active) |
| CSc1ncc(Cl)c(C(=O)Nc2cc(C)ccc2C)n1 | 4.07% |
| COc1cc2nc(Cl)nc(NCCO)c2cc1OC | -15.1% |
| CC1CCCCC1NC(=O)COc1ccc(C#N)cc1 (centres undefined) | -1.85% |
| Cc1ccccc1SCC(=O)OCC(=O)N1CC(=O)Nc2ccccc21 | -8.14% |
| Cc1cccc(C(=O)OCC(=O)NC(C)C2CC3CCC2C3)c1O (centres undefined) | -4.77% |
| C=CC[C@@H](CC(=O)N[C@H](CO)Cc1ccccc1)C(=O)N[C@H](C)COC(=O)[C@@H](CC=C)Cc1ccc(F)cc1 | -14.7% |
| Cc1cc(-c2n[nH]c(=S)n2/N=C/C(Br)=C/c2ccccc2)n[nH]1 | 82.9% (active) |
| Cc1cccc(N=C2NN=C(c3c[nH]c4ccccc34)CS2)c1 | 80% (active) |
| CC(=O)Nc1ccc(N2C(=O)C3C4C=CC(CC4)C3C2=O)cc1 (centres undefined) | 5.09% |
| O=C(O)c1ccc(NC(=O)c2ccc(COc3ccc(Cl)cc3)o2)cc1 | -2.6% |
| CCc1ccc(-c2nn(-c3ccccc3C)cc2C(=O)N2CCN(C3CCS(=O)(=O)C3)CC2)cc1 (centres undefined) | -16.1% |
| CCn1nnc2cc(C(=O)Nc3ccc(C(=O)OC(C)C)cc3)ccc21 | -0.631% |
| COc1cc(/C=N/O)ccc1OCc1ccc([N+](=O)[O-])cc1 | 1.34% |
| COc1ccc(NS(=O)(=O)c2ccc(NC(=S)NC(=O)/C=C/c3ccc(C)cc3)cc2)nn1 | 9.35% |
